# Compound activity from PubChem.
# Rows were chosen to be rich in hits. Some 3.5% of all compounds tested hit in one or more screens of this group.
# Bead autofluor: flagged as autofluorescent in microsphere protease counterscreen. compound autofluorescence counterscreen, microsphere flow cytometry; active compounds read high. fluorescence intensity (concentration not given with the values). hit rate 3.1% among 360,000. AID 624483; in the data active = fluorescence intensity above about 16000; inconclusive = no clear call, values can overlap the other calls
# BoNT A protease: blocks Botulinum neurotoxin A light chain protease; AID 588499; multiplex microsphere protease substrate cleavage, flow cytometry; hit rate 0.17% among 360,000; inhibition, % at 10 µM; note: plate controls were buffer without enzyme for full effect and enzyme alone for no effect
# Anthrax LF prot: blocks Bacillus anthracis lethal factor protease. hit rate 0.12% among 360,000. multiplex microsphere protease cleavage assay, LF. P15917. inhibition, % at 10 µM; note: plate controls were buffer without enzyme for full effect and enzyme alone for no effect
# BoNT F protease: inhibitors of Botulinum neurotoxin F light chain protease; Multiplex microsphere protease cleavage assay, flow cytometry; inhibition, % at 10 µM; hit rate 0.22% among 360,000; in the data active = inhibition above about 35%, passing the limit was not always enough; inconclusive = no clear call, values can overlap the other calls; note: plate controls were buffer without enzyme for full effect and enzyme alone for no effect
# Numbers without * were called inactive; ? = inconclusive. Cut-off read from the data, not from the text of the source, unless noted: active = inhibition above about 30%; inconclusive = no clear call, values can overlap the other calls; inactive = below that.
SMILES,Bead autofluor,BoNT A protease,Anthrax LF prot,BoNT F protease
CCN(CC)S(=O)(=O)c1ccc(S(=O)(=O)N(CC(=O)Nc2ccccc2)Cc2ccco2)cc1,22492*,4,0,3
COc1ccc(C(=O)CN(C(=O)c2ccc(Cl)cc2)N2C(=O)C3CCCCC3C2=O)cc1 (stereo not drawn),11113,?,-21,38*
Cc1cc(C)c(-c2cc(C(=O)Nc3c(C)n(C)n(-c4ccccc4)c3=O)[nH]n2)c(O)c1,6031,0,0,-4
Cc1cc(C(=O)Nc2cccnc2)cs1,23010*,2,2,1
CCc1cccc2c(C(=O)CSc3nnc(-c4ccoc4C)n3C)c[nH]c12,22498*,3,-4,1
CSc1cccc(N2CC(C(=O)N(CC(C)C)c3c(N)n(Cc4ccccc4)c(=O)[nH]c3=O)CC2=O)c1 (stereo not drawn),6756,-4,-1,-2
O=C(NCCCNCc1ccccc1)c1ccncc1,10365,0,-2,-4
CCS(=O)(=O)c1ncc(Cl)c(C(=O)Nc2ccc(S(=O)(=O)N3CCC(C)CC3)cc2)n1,6532,-2,0,-9
O=C(COC(=O)c1ccccc1Br)NCCc1ccc(F)cc1,2876,4,-2,43*
O=C1CC(NS(=O)(=O)c2cccs2)CN1c1cccc(F)c1 (stereo not drawn),5410,-1,-1,-7
CCc1c(C)[nH]n(-c2ccc(Oc3ccccc3)c(S(=O)(=O)O)c2)c1=O,22582*,?,-1,-2
CCc1nc(Nc2ccc3c(c2)OCCO3)c2oc3ccccc3c2n1,17390*,-3,-4,-8
O=C(COC(=O)/C=C/c1cccc(F)c1)NC(=O)NC1CCCC1,2931,0,-6,-2
O=c1c2c(nc3n1CCCCC3)-c1ccccc1CC21CCCCC1,8504,1,-3,5
CCCCC/C=C/C1=CC(=O)C[C@H](c2ccc(OC)cc2)C1,3134,-1,-7,-3
COCC(=O)NC1CCN(S(=O)(=O)c2ccc(C(=O)O)cc2)CC1,20353*,-2,-1,1
O=C(NCC(c1ccc(F)cc1)N1CCOCC1)c1ccco1 (stereo not drawn),5585,-1,0,1
CCCCC1(C)NC(=S)N2N1C(=S)NC2(C)CCCC (stereo not drawn),5097,1,-5,3
COC(=O)c1sccc1NC(=O)c1ccc(C)s1,10271,-1,-15,5
CCOC(=O)CCC(=O)NCc1ccc2c(c1)cc(C)n2C,18146*,15,21,12
CN1CCN(c2ccc(C(=O)NC3CCCCC3)cc2[N+](=O)[O-])CC1,4497,0,-1,-3
Cc1ccc(C)c(NC(=O)CSc2nnc(C)c(=O)n2N)c1,2733,-1,-1,2
Cc1nn(Cc2ccc(Cl)c(Cl)c2)c(C)c1NC(=O)c1noc2c1CCCCC2,17489*,?,0,-9
COc1ccc(C2=Nn3c(nnc3-c3ccncc3)SC2)cc1OC,14717,4,-10,2
COc1ccccc1C1CC(c2ccccc2)=NN1C(=S)Nc1ccccc1 (stereo not drawn),7118,4,1,0
SMILES,Bead autofluor,BoNT A protease,Anthrax LF prot,BoNT F protease
CCOc1ccc(Br)cc1S(=O)(=O)N1CC(C)OC(C)C1 (stereo not drawn),15484,12,-21,21
CCN(CC)C(=O)c1cc2cc(Br)ccc2oc1=O,22173*,?,-9,3
Cc1cc([N+](=O)[O-])nn1CC(=O)NNC(=S)Nc1ccc(Cl)cc1,23664*,-2,-2,-3
O=C(c1ccc(S(=O)(=O)N2CCC(c3nc4ccccc4s3)CC2)cc1)N1CCOCC1,23501*,-4,1,-2
O=c1c2ccccc2nc2sc(Nc3ccc(F)cc3)nn12,2784,-1,5,0
Cc1ccc(C23CC4CC(CC(NC(=O)NC(C)(C)CO)(C4)C2)C3)cc1,22797*,1,0,2
Cc1cccc(-c2cnc3cccnn23)c1,3975,0,-7,2
CCOC(=O)C1=C(O)/C(=C/c2ccccn2)SC1=Nc1ccc(Cl)cc1,2191,1,1,-4
CCOC(=O)c1cnc(-n2cc(C)cn2)nc1NCc1ccc2c(c1)OCO2,21542*,?,0,-2
O=C(Nc1ccccc1Cl)N1CCN(c2ccc3nnc(-c4ccc(F)cc4)n3n2)CC1,20523*,?,0,7
CCOC(=O)C(Cc1ccccc1)NC(=O)Cn1nnc(-c2ccccc2)n1 (stereo not drawn),20857*,-3,4,-2
CN1CCN(S(=O)(=O)c2ccc(Cl)c(C(F)(F)F)c2)CC1,3630,0,4,4
CC(/C=N/NC(=O)c1ccc(Cn2cc([N+](=O)[O-])cn2)o1)=C\c1ccccc1,4626,0,2,-3
